In PubChem BioAssay (NCI):
The panel holds about 79,000 compounds, 15% with a hit somewhere; the sample as a whole holds those more often. Activity calls are given as the source filed them. Rule as the data show it: active = growth inhibition above about 70%; inactive = the rest.

Assay: NCI Yeast Anticancer Drug Screen. Data for the rad50 strain (AID 155);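 also: 0% = growth of vehicle-only cultures of the same strain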
Conditions: S. cerevisiae rad50 strain growth inhibition; at 50.0 µM; active compounds read high
Outline: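 Compounds were tested on a yeast strain with an engineered DNA damage repair alteration; the reported value is growth inhibition normalised to vehicle treatment.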
In the case of `Cc1ccccc1C1CCCCC1OS(C)(=O)=O` (stereo not given), the growth inhibition is reported as -6.3% (inactive). For `N#CC(c1ccccc1)N(CCc1ccccc1)C(=O)c1ccc(C(=O)N(CCc2ccccc2)C(C#N)c2ccccc2)cc1` (stereo not given), the growth inhibition was 15.2% (inactive). With `C=Cc1nnnn1C` the growth inhibition was 7.45% (inactive). In the case of `C/C=C/C=C/C(=O)CCC1(C)OC(=O)C(C)=C1O` (stereo not given), the growth inhibition is reported as -0.9% (inactive). For `CC(CO)C1C[C@H](O)[C@@]2(C)CC(=O)C=C(CO)[C@@H]2C1` (stereo not given in full), the growth inhibition was 35% (inactive). For `Cc1c(C)c(C(Cl)(Cl)Cl)c(C)c(C)c1Br`, the growth inhibition was -0.7% (inactive). For `COc1cc(C2C(Cl)C(=O)N2NC(=O)c2ccc(N)cc2)cc(Br)c1O` (stereo not given), the growth inhibition was 16.3% (inactive). For `COC(=O)c1ccc(N=NN(C)COC(C)=O)cc1`, the growth inhibition was 27.4% (inactive). With `C=C1CCc2occ(C)c2C2C1C1=C(CC(C)C1=O)C1OC12C` (stereo not given) the growth inhibition was 14.9% (inactive). For `Cc1n[nH]c2ccccc2c1=O`, the growth inhibition was -4.85% (inactive). With `c1ccc(C2=NC(c3ccccc3)(c3ccccc3)N=C2c2ccccc2)cc1` the growth inhibition was 2.75% (inactive). In the case of `COC1(OC)C2(Cl)C(Cl)=C(Cl)C1(Cl)C1C=CC=CC12` (stereo not given), the growth inhibition is reported as -19.9% (inactive). For `COc1ccc(C=Nc2ccc(Cl)cc2)cc1`, the growth inhibition was -11.5% (inactive). With `O=C(CCCN1CCC2(CC1)NC(=O)c1ccccc1O2)c1ccc(F)cc1` the growth inhibition was 23.6% (inactive). In the case of `NC(Cc1ccc(B(O)O)cc1)C(=O)O` (stereo not given), the growth inhibition is reported as -26.1% (inactive). With `CCN=C(c1ccccc1)N(O)c1ccccc1` the growth inhibition was -10.7% (inactive). For `COC(=O)/N=c1\cc(N2CC=CCC2)nc(N)n1O`, the growth inhibition was -5.85% (inactive). With `CC1(CO)CCCC2(C)C3=CC(=O)CCC3CCC12` (stereo not given) the growth inhibition was -6.7% (inactive). In the case of `CC(=O)OC(C)c1cc2c(s1)C(=O)c1sccc1C2=O` (stereo not given), the growth inhibition is reported as 88.6% (active). For `CCNC(=O)NS(=O)(=O)c1ccc(Sc2ccc(Cl)cc2)nc1`, the growth inhibition was -5.8% (inactive). For `Cc1cccc(N2CCN(S(C)(=O)=O)CC2)c1`, the growth inhibition was 16.6% (inactive). In the case of `N[C@H]1c2c(Cl)cccc2C(=O)[C@H]1O`, the growth inhibition is reported as -3.7% (inactive). With `Cc1cccc2c(NCCC[N+](C)(C)[O-])c3c([N+](=O)[O-])ccc(C)c3nc12` the growth inhibition was 54.1% (inactive). With `CC(N)/C(N)=N/O` (stereo not given) the growth inhibition was 11.2% (inactive). For `CN(CCO)CCC1COc2ccccc2O1` (stereo not given), the growth inhibition was 2.1% (inactive). In the case of `CCCCC(SC(CC)(CC)C(N)=O)C(N)=O` (stereo not given), the growth inhibition is reported as 8% (inactive). For `CC1CC2OC(=O)C(C)C2CC2(C)C(OC3OC(CO)C(O)C(O)C3O)OCCC12` (stereo not given), the growth inhibition was 11.7% (inactive). With `CC1=N/C(=C/c2ccc3c(c2)OCO3)C(=O)O1` the growth inhibition was 5.05% (inactive). For `COc1ccc(C(=O)C[n+]2cc(Br)cc(Br)c2)cc1`, the growth inhibition was 7.9% (inactive). For `O=C(Nc1ccccc1)c1cc(S(=O)(=O)n2cc[nH]c2=O)c(S)cc1Cl`, the growth inhibition was 9.5% (inactive). For `CCCCC1CCC(C(=O)O)=NC1` (stereo not given), the growth inhibition was 5.65% (inactive). For `COC1OC(CO)C(O)C1O` (stereo not given), the growth inhibition was -25% (inactive). In the case of `C=CC(O)C(O)C=C` (stereo not given), the growth inhibition is reported as 15.1% (inactive). With `NC(=O)c1cc(Cl)c(N)c(Cl)c1` the growth inhibition was 8.2% (inactive). For `CC(C)(C)[N]=[V]([Cl])([Cl])[Cl]`, the growth inhibition was 3.65% (inactive). For `COc1ccc(/C=C2/CSCC3=C2NC(=S)NC3c2ccc(OC)c(OC)c2OC)c(OC)c1OC` (stereo not given), the growth inhibition was 12.8% (inactive). In the case of `Cc1ccc(C(C)C)cc1O`, the growth inhibition is reported as 17.6% (inactive). In the case of `Nc1nc2c(c(=O)[nH]1)C(c1ccc(Cl)cc1)C=C(c1ccccc1)N2` (stereo not given), the growth inhibition is reported as 5.6% (inactive). With `O=C(CCCC(=O)N/N=C/c1cc(Cl)ccc1[N+](=O)[O-])N/N=C\c1cc(Cl)ccc1[N+](=O)[O-]` the growth inhibition was 20.7% (inactive). For `CC1=CC[C@](C)(O)[C@@]2(C)CC[C@H]3C(=C(C)C)C(=O)C[C@]3(C)C[C@H]12`, the growth inhibition was 9% (inactive).

Assay: NCI Yeast Anticancer Drug Screen. Data for the mec2-1 strain (AID 157)
Conditions: S. cerevisiae mec2-1 strain, at 50.0 µM, active compounds read high
Outline: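 mec2-1 yeast strain, carrying an alteration in DNA damage repair or cell cycle control, was exposed to compounds; growth inhibition was measured relative to vehicle-treated controls.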
In the case of `Cc1ccccc1C1CCCCC1OS(C)(=O)=O` (stereo not given), the growth inhibition is reported as -1.35% (inactive). With `N#CC(c1ccccc1)N(CCc1ccccc1)C(=O)c1ccc(C(=O)N(CCc2ccccc2)C(C#N)c2ccccc2)cc1` (stereo not given) the growth inhibition was 26.9% (inactive). For `C=Cc1nnnn1C`, the growth inhibition was 16.2% (inactive). In the case of `C/C=C/C=C/C(=O)CCC1(C)OC(=O)C(C)=C1O` (stereo not given), the growth inhibition is reported as 0.45% (inactive). For `CC(CO)C1C[C@H](O)[C@@]2(C)CC(=O)C=C(CO)[C@@H]2C1` (stereo not given in full), the growth inhibition was 22.6% (inactive). In the case of `Cc1c(C)c(C(Cl)(Cl)Cl)c(C)c(C)c1Br`, the growth inhibition is reported as 4.8% (inactive). For `COc1cc(C2C(Cl)C(=O)N2NC(=O)c2ccc(N)cc2)cc(Br)c1O` (stereo not given), the growth inhibition was 0.95% (inactive). For `COC(=O)c1ccc(N=NN(C)COC(C)=O)cc1`, the growth inhibition was 12% (inactive). For `C=C1CCc2occ(C)c2C2C1C1=C(CC(C)C1=O)C1OC12C` (stereo not given), the growth inhibition was 11.1% (inactive). With `Cc1n[nH]c2ccccc2c1=O` the growth inhibition was -17.9% (inactive). In the case of `c1ccc(C2=NC(c3ccccc3)(c3ccccc3)N=C2c2ccccc2)cc1`, the growth inhibition is reported as 10.7% (inactive). With `COC1(OC)C2(Cl)C(Cl)=C(Cl)C1(Cl)C1C=CC=CC12` (stereo not given) the growth inhibition was -14.2% (inactive). For `COc1ccc(C=Nc2ccc(Cl)cc2)cc1`, the growth inhibition was -25.2% (inactive). With `O=C(CCCN1CCC2(CC1)NC(=O)c1ccccc1O2)c1ccc(F)cc1` the growth inhibition was 10.6% (inactive). In the case of `NC(Cc1ccc(B(O)O)cc1)C(=O)O` (stereo not given), the growth inhibition is reported as -53.6% (inactive). For `CCN=C(c1ccccc1)N(O)c1ccccc1`, the growth inhibition was 9.2% (inactive). With `COC(=O)/N=c1\cc(N2CC=CCC2)nc(N)n1O` the growth inhibition was -10.7% (inactive). With `CC1(CO)CCCC2(C)C3=CC(=O)CCC3CCC12` (stereo not given) the growth inhibition was -1.9% (inactive). With `CC(=O)OC(C)c1cc2c(s1)C(=O)c1sccc1C2=O` (stereo not given) the growth inhibition was 91% (active). For `CCNC(=O)NS(=O)(=O)c1ccc(Sc2ccc(Cl)cc2)nc1`, the growth inhibition was -2.95% (inactive). In the case of `Cc1cccc(N2CCN(S(C)(=O)=O)CC2)c1`, the growth inhibition is reported as 6.85% (inactive). For `N[C@H]1c2c(Cl)cccc2C(=O)[C@H]1O`, the growth inhibition was -1.35% (inactive). With `Cc1cccc2c(NCCC[N+](C)(C)[O-])c3c([N+](=O)[O-])ccc(C)c3nc12` the growth inhibition was -14.3% (inactive). In the case of `CC(N)/C(N)=N/O` (stereo not given), the growth inhibition is reported as 4.9% (inactive). With `CN(CCO)CCC1COc2ccccc2O1` (stereo not given) the growth inhibition was -29.6% (inactive). With `CCCCC(SC(CC)(CC)C(N)=O)C(N)=O` (stereo not given) the growth inhibition was -6.5% (inactive). With `CC1CC2OC(=O)C(C)C2CC2(C)C(OC3OC(CO)C(O)C(O)C3O)OCCC12` (stereo not given) the growth inhibition was 2.25% (inactive). With `CC1=N/C(=C/c2ccc3c(c2)OCO3)C(=O)O1` the growth inhibition was 6.1% (inactive). In the case of `COc1ccc(C(=O)C[n+]2cc(Br)cc(Br)c2)cc1`, the growth inhibition is reported as -12.8% (inactive). With `O=C(Nc1ccccc1)c1cc(S(=O)(=O)n2cc[nH]c2=O)c(S)cc1Cl` the growth inhibition was 3.6% (inactive). With `CCCCC1CCC(C(=O)O)=NC1` (stereo not given) the growth inhibition was 6.7% (inactive). For `COC1OC(CO)C(O)C1O` (stereo not given), the growth inhibition was -18.8% (inactive). For `C=CC(O)C(O)C=C` (stereo not given), the growth inhibition was -9% (inactive). In the case of `NC(=O)c1cc(Cl)c(N)c(Cl)c1`, the growth inhibition is reported as -7.65% (inactive). With `CC(C)(C)[N]=[V]([Cl])([Cl])[Cl]` the growth inhibition was -0.65% (inactive). For `COc1ccc(/C=C2/CSCC3=C2NC(=S)NC3c2ccc(OC)c(OC)c2OC)c(OC)c1OC` (stereo not given), the growth inhibition was 13.9% (inactive). For `Cc1ccc(C(C)C)cc1O`, the growth inhibition was 9.5% (inactive). For `Nc1nc2c(c(=O)[nH]1)C(c1ccc(Cl)cc1)C=C(c1ccccc1)N2` (stereo not given), the growth inhibition was 14.8% (inactive). In the case of `O=C(CCCC(=O)N/N=C/c1cc(Cl)ccc1[N+](=O)[O-])N/N=C\c1cc(Cl)ccc1[N+](=O)[O-]`, the growth inhibition is reported as 12.1% (inactive). In the case of `CC1=CC[C@](C)(O)[C@@]2(C)CC[C@H]3C(=C(C)C)C(=O)C[C@]3(C)C[C@H]12`, the growth inhibition is reported as 1.3% (inactive).
